Sampled rows, rich in hits. Any-hit rate of the full collection: about 4.8%.
DAX1 inh-1 – inhibitors of DAX1 repression of SF-1 activated StAR promoter; hit rate 1.1% among 370,000; HEK293T StAR-luciferase reporter, SF-1/DAX-1 repression relief; inhibition, % at 6.8 µM;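 active = inhibition above the mean over all tested compounds plus 3 SD, cut at about 3.6% in these data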;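 note: 0% = DAX-1 cells with DMSO and 100% = cells lacking DAX-1 with DMSO; higher inhibition means more luminescence from relief of DAX-1 repression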
hcDAF-12 act – activates DAF-12 receptor from parasite H. contortus. HEK293 hcDAF-12 lit1-tk-luc reporter, luminescence; 0% DMSO, 100% Δ7-dafachronic acid. activation, % at 6.8 µM. hit rate 1.4% among 370,000;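 active = activation above the mean of all tested compounds plus 3 SD, cut at about 5.5% in these data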;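 note: 100% = response to 3 µM Δ7-dafachronic acid high control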
ssDAF12 agonist – S. stercoralis DAF-12 activation, primary screen. HEK293 ssDAF-12/GRIP1 lit1-tk-luc reporter, luminescence; % of 3 µM dafachronic acid response. activation, % at 6.8 µM. hit rate 1% among 370,000. AID 652126;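 active = activation above the mean over all tested compounds plus 3 SD, cut at about 0.9% in these data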;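 note: 0% = DMSO-only wells and 100% = 3 µM delta7-dafachronic acid wells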
DAX1 inh-2 – inhibitors of human orphan nuclear receptor DAX1 (NR0B1). HEK293 Gal4-DAX1 luciferase reporter, luminescence. P51843. AID 504766. hit rate 0.99% among 340,000. inhibition, % at 6.75 µM;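 active = inhibition above the mean over all tested compounds plus 3 SD, cut at about 4.2% in these data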;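 note: 0% = DAX1-transfected cells with DMSO and 100% = empty-vector control cells with DMSO; inhibition shows as a rise in luminescence from relieved DAX1 repression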
Target sequence (P51843 207-470 limits assumed): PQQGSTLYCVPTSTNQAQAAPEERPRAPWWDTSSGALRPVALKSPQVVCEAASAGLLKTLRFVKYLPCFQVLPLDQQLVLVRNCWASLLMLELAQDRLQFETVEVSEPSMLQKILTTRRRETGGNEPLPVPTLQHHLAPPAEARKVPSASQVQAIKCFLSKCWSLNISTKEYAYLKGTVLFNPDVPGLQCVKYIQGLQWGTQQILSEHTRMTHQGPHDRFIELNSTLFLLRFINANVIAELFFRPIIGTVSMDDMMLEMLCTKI
SMARCA2 activ – activators of SMARCA2 function | AID 652017 | activation, % at 9.1 µM | MG213 cells, MMTV-luciferase reporter, dexamethasone, overnight | hit rate 1% among 370,000; in the data active = activation above about 7.8%;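 note: 0% = vehicle wells and 100% = reference activator wells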
hgDAF-12 ag – agonists of H. glycines DAF-12 nuclear receptor | activation, % at 6.8 µM | AID 687014 | hit rate 1.8% among 370,000 | HEK293 GAL4-hgDAF12 UAS-luciferase reporter, agonist luminescence; normalized to butyrate control;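 active = activation above a cutoff set at the mean of all screened compounds plus 3 SD, cut at about 10% in these data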;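 note: 0% = DMSO wells and 100% = sodium butyrate wells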
* marks the source's active call; other numbers are inactive results; x = no result given.

SMILES | DAX1 inh-1 | hcDAF-12 act | ssDAF12 agonist | DAX1 inh-2 | SMARCA2 activ | hgDAF-12 ag
O=C(N/C=C\c1ccccc1)NCc1ccc(Cl)cc1 | -0.5 | -1.9 | -1.1 | 0.7 | -1.4 | -0.3
COc1ccc(-c2coc3cc(O)c(OC)cc3c2=O)cc1 | 0.1 | 1.4 | 0.0 | -0.2 | 6.1 | 9.9
CCOC(=O)c1nc2ccc(C)cc2c2c1C1CC(c3c(Cl)cccc31)N2C(=O)OCc1ccccc1 (centres undefined) | -2.5 | 1.3 | -1.3 | -0.3 | -4.9 | 3.8
O=C(C[C@H]1C[C@H](C(=O)N2CCOCC2)[C@@]2(CCC3CCCC3)c3[nH]c4cc(-c5ccco5)ccc4c3CCN2C1=O)NCCC1=CCCCC1 | x | x | x | -0.5 | x | x
CC(=O)c1ccc(C(=O)N2CCCC(CNC(=O)c3ccccc3Cl)C2)cc1 (centres undefined) | -0.1 | 1.1 | -1.0 | 1.5 | -1.1 | -0.6
CCCNC(=O)c1ccc(-c2nc3ccccc3s2)s1 | 1.8 | 5.5 | -0.9 | -3.6 | 2.9 | 4.1
C(=NOCCc1ccccc1)c1ccccn1 | 2.2 | 0.3 | -0.3 | 2.5 | 4.0 | 7.4
Cn1c(/N=C/c2ccc3c(c2)OCO3)nc2ccccc21 | -0.3 | 5.9* | -0.6 | 0.0 | 1.7 | 1.0
CCOC(=O)CC1Sc2ccccc2NC1=O (centres undefined) | x | x | x | -0.4 | x | x
COc1cc(S(=O)(=O)n2c(C)nc3ccccc32)ccc1F | -0.6 | -0.9 | -1.1 | 1.5 | -1.6 | 4.1
O=C(COC(=O)C1CC(=O)N(c2ccc3c(c2)OCCO3)C1)NC1CCCc2ccccc21 (centres undefined) | -1.2 | -2.9 | -1.8 | -1.1 | -3.9 | -6.7
O=C1CC(=O)N(c2cccc(F)c2)N1 | 0.5 | -0.6 | -0.4 | 6.0* | -1.4 | 0.8
COC(=O)[C@]12C[C@H](CC(=O)NCc3cccs3)C(=O)N(Cc3ccccc3)C1=C[C@H](COCc1ccccc1)O[C@@H]2C | -0.8 | -2.2 | -1.4 | x | -3.1 | 11.0*
Cc1ccc(S(=O)(=O)c2nc(S(C)(=O)=O)sc2N2CCC(C)CC2)cc1 | -0.2 | -1.9 | -1.3 | -0.4 | 7.8* | -1.6
O=C(NCCc1ccc2c(c1)OCCO2)c1ccccc1F | 1.0 | 0.7 | -1.3 | 1.4 | -1.3 | 12.2*
Cc1cc(NC(=O)c2ccc(Cl)cc2Cl)no1 | 2.8 | 5.2 | -0.3 | 6.7* | 6.6 | 11.9*
COc1ccc2[nH]c3c(c2c1)CCNC3=O | 0.4 | 1.3 | -1.5 | 1.5 | 1.9 | 10.8*
CCOc1ccccc1NC(=O)C(NCC1(N2CCCCC2)CCCCC1)c1ccccc1 (centres undefined) | -0.6 | 0.2 | -2.5 | 4.4* | -1.2 | 1.2
CN(CC(=O)Nc1ccccc1Cl)C(=O)COC(=O)c1ccc(Cl)nc1 | -1.2 | -0.6 | -0.7 | -0.2 | -3.0 | 0.3
Cn1nc(NC(=O)C2CCC2C(=O)O)c2c(F)cccc21 (centres undefined) | 0.2 | 1.8 | 0.0 | -0.7 | 4.7 | -1.5
COc1cccc(OCc2cc(C(=O)N(C)Cc3nc(C)cs3)no2)c1 | 4.5* | 2.4 | -0.1 | 1.5 | 3.1 | 6.4
Cc1ccc(S(=O)(=O)N2CCOCC2)cc1NC(=O)CN1C(=O)CN(C)C1=O | 0.6 | 2.5 | -1.0 | 0.2 | -2.0 | 1.7
CC(C)C[C@H]1CNC(=S)N1CC1CCCN1C[C@H](Cc1ccc(O)cc1)N1C[C@H](Cc2ccccc2)N(CC2CCCCC2)C1=S (some centres undefined) | 0.7 | 0.1 | -0.5 | -1.5 | -2.2 | -2.3
O=C(Nc1nc2c(s1)CCCC2)c1cccnc1 | x | x | x | 4.1 | x | x
O=C(c1cc(-c2ccc(Cl)cc2)on1)N1CCOCC1 | 4.0* | 3.7 | 0.0 | 0.8 | 1.1 | 12.2*
SMILES | DAX1 inh-1 | hcDAF-12 act | ssDAF12 agonist | DAX1 inh-2 | SMARCA2 activ | hgDAF-12 ag
CN1C(=O)C2(CCCCC2)C1c1ccccc1 (centres undefined) | -0.8 | 1.0 | -0.9 | -1.5 | -2.5 | -1.5
CC(C(=O)Nc1cccnc1)C1Sc2ccccc2NC1=O (centres undefined) | -0.3 | 6.0* | -0.6 | 1.3 | 0.4 | 2.5
CCOC(=O)C1CCN(C(=O)c2cc(COc3ccc(OC)c4ccccc34)on2)CC1 | 0.7 | 6.3* | 0.3 | 0.7 | 5.0 | 12.5*
COc1ccc(CC(=O)Nc2cccc(-c3cn4ccccc4n3)c2)cc1 | -0.4 | -0.3 | -2.0 | 5.4* | 5.7 | 1.1
O=C(COC(=O)CCNS(=O)(=O)c1ccc(Cl)cc1)Nc1ccccc1OC(F)F | -1.0 | -1.7 | -1.4 | -1.1 | 2.5 | 1.9
COc1cc(/C=N/N=C(N)N)ccc1OCc1ccccc1Cl | -1.1 | -1.0 | -2.4 | -0.6 | 0.8 | 1.1
O=C1CCC(C(=O)N2CCCCO2)CN1CCc1ccccc1 (centres undefined) | 0.4 | 1.1 | -0.3 | 2.7 | 4.4 | 9.5
O=C(NCCC(=O)N1CCN(c2ccccc2F)CC1)c1ccco1 | 3.7* | 1.1 | -0.7 | 0.0 | 0.9 | 1.2
Cc1cc(C)cc(NC(=S)NCCc2ccc(S(N)(=O)=O)cc2)c1 | -0.9 | -1.4 | 0.9 | 0.3 | -1.6 | 3.5
CC(C(=O)N1CCc2ccccc2C1)N(c1ccccc1)S(C)(=O)=O (centres undefined) | -0.1 | -1.3 | -1.3 | 0.3 | -3.0 | -0.2
O=C(CN1CCCCC1CO)c1ccc(OC(F)F)cc1 (centres undefined) | -0.2 | -0.7 | -1.8 | 4.5* | -0.8 | 0.0
FC(F)(F)C1=Nc2cccc3cccc(c23)N1 | -0.2 | -1.0 | -1.1 | -0.4 | -1.8 | -0.7
O=C(/C=C/Nc1ccc(F)c(F)c1)c1ccc(Br)cc1 | 3.0 | 5.2 | -0.5 | 0.7 | 3.3 | 12.3*
O=C(CCNc1ccccc1)c1ccc2c(c1)OCO2 | 2.9 | 3.8 | 0.7 | 4.8* | -2.2 | 11.3*
COC(=O)c1cc2n(n1)CCN(Cc1ccccc1Cl)C2=O | -0.1 | -0.3 | -1.3 | 0.8 | -0.1 | -0.1
CCc1ccccc1Nc1ccc(C(=O)O)cc1N | 0.3 | 2.1 | -1.5 | 6.6* | 1.0 | 7.1
C1=CC2CCC1ON2c1ccccc1 (centres undefined) | 0.6 | -0.3 | -1.3 | 0.2 | -1.6 | -1.1
O=C(NCc1ccccc1)C1Cc2c(-c3ccc4c(c3)OCO4)ccnc2O1 (centres undefined) | 4.4* | -0.2 | -0.9 | x | -2.3 | -2.7
CC1CC(C(O)c2ccccn2)C(=O)C(C(O)c2ccccn2)C1 (centres undefined) | -0.3 | -2.4 | 2.0* | -1.4 | -0.7 | 0.3
Cc1ccc(NC(=O)O/N=C/c2ccc(N(C)C)cc2)cc1 | 1.6 | 2.4 | 0.2 | 3.1 | 7.3 | 13.2*
O=C1OC(Cc2ccccn2)C(O)=C1C1=NCCCN1 (centres undefined) | 1.2 | 0.2 | -0.1 | -0.8 | -1.5 | 2.9
CCOC(=O)c1c(O)c(Cl)c(C)[nH]c1=O | 0.2 | -0.6 | -0.3 | 1.0 | -4.4 | 11.8*
N#Cc1cc2cc3c(cc2nc1N1CCCCC1)OCCO3 | -0.6 | 6.2* | -0.2 | 1.8 | -3.3 | -5.3
Cc1cc(=O)n2c(-c3ccccc3C)n[nH]c2n1 | -0.1 | -0.6 | -1.0 | -0.2 | -5.0 | -1.0

Compound activity (PubChem)
